The source of these data is PubChem BioAssay AID652039 (The Scripps Research Institute Molecular Screening Center, 2013).

Hit rate of the full screen: of about 370,000 compounds, about 3,300 (0.89%) were called active. The list comes from a sample in which actives are over-represented; it also holds similar structures and randomly drawn compounds. Values without a mark were called inactive.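 Rule for the calls: active = activation above the mean of all tested compounds plus 3 SD, computed per campaign excluding outliers beyond control limits (cut at about 13% in these data); inactive = the rest.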

The target in the assay is Kallikrein-7 (Homo sapiens) (UniProt P49862). Nature of the assay: activation of human kallikrein-7 proenzyme – biochemical, fluorescence intensity, primary screen (AID 652039). The following applies: purified proKLK7, EDANS-DABCYL substrate fluorescence; at 7 µM; stronger effect = higher value; 100% is mature enzyme control, 0% vehicle.
Sequence of Kallikrein-7 (Homo sapiens) (P49862 whole entry, looked up): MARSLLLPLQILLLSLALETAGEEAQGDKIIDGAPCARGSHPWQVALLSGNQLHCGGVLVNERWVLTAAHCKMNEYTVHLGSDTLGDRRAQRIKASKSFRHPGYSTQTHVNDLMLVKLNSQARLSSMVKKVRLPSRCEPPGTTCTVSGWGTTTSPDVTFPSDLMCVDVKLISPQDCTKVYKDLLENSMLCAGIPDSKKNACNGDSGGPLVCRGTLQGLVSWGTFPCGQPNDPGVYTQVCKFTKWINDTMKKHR
As to `COC(=O)c1cc(S(=O)(=O)N2CCN(c3ccccc3C)CC2)cn1C`, the activation is 0.47%.

Consider `O=C(NCc1cccs1)C1CCCN(S(=O)(=O)c2ccc([N+](=O)[O-])cc2)C1` (stereo not drawn), for which the activation was -0.47%.

Turning to `CC(=O)Nc1cc2ccc(OC(C)=O)cc2oc1=O`, the activation was 383% (active).

With `CN(C(=O)c1ccccn1)c1nnc(-c2ccccn2)s1`, the activation is 26.2% (active).

On to `O=C1OCCN1C(=O)[C@H]1[C@H](c2ccc(Cl)cc2)C(c2cccc(Cl)c2)=NN1c1ccc(Br)cc1`, for which the activation is -322%.

Take `O=S(=O)(c1ccccc1)N1CCC(c2nc3ccccc3o2)CC1`: the activation was -0.13%.

In the case of `CCN(CC)Cc1c(C(=O)N/N=C/c2cccc(OCc3ccc(F)cc3)c2)nnn1-c1nonc1N`, the activation was 0.38%.

Take `CCN(CC)C(=O)CC[C@@H]1CC[C@]2(CCCN(S(=O)(=O)C3CCCCC3)C2)O1`: the activation was -0.08%.

As for `COc1cc(C(=O)N2CCN(C)CC2)cc(OC)c1OC`, the activation is -0.27%.

Take `O=C(NC1CCC1)c1ccc(C#Cc2cccc(F)c2)c[n+]1[O-]`: the activation was -0.32%.

With `Cc1ccc(-n2c(COc3ccccc3)nnc2SCC(=O)Nc2ccc3c(c2)OCCO3)cc1`, the activation is 0.98%.

Take `O=c1oc2cc(O)ccc2cc1-c1ccc(F)cc1`: the activation was 57.7% (active).

`CCOC(CNC(=O)C(=O)NCC(c1ccco1)N1CCN(c2ccc(OC)cc2)CC1)OCC` (stereo not drawn): the activation was -0.14%.

`CC(C)CNS(=O)(=O)CC1NCCc2ccccc21` (stereo not drawn): the activation is -0.37%.

As for `C=CCN1C(C(=O)OC)CN(Cc2cn(Cc3ccccc3)nn2)CCS1(=O)=O` (stereo not drawn), the activation was 0.39%.

In the case of `CCN1CCN(C(=O)c2cc3cc4ccc(OC)cc4nc3s2)CC1`, the activation was 68.7% (active).

For `O=C(CSc1ncccn1)NC(=O)NCc1ccccc1`, the activation was -0.82%.

In the case of `CCC(C)[C@@H](C(=O)OC)N(CCc1cn(Cc2ccccc2)nn1)S(=O)(=O)c1ccccc1Br` (stereo partly drawn), the activation was 0.31%.

As for `COC(=O)[C@@]12CCCCC=C1N(CCc1ccc(Cl)cc1)C(=O)[C@H]2CC(=O)NCc1ccc(OC)c(OC)c1`, the activation is -0.01%.

In the case of `Cc1ccccc1CS(=O)(=O)Cc1ccc(C(=O)Nc2ccc(Cl)cc2)o1`, the activation is 3.6%.

On to `CCOC(=O)N1CCN(C(=O)C[C@@H]2C(=O)N(CCc3ccc(Cl)cc3)C3=CCCC[C@]32C(=O)OCC)CC1`, for which the activation was 0.7%.

As to `Cc1cc(N2CCOCC2)nc2ccc(NC(=S)N3CCN(Cc4ccccc4)CC3)cc12`, the activation was 16.8% (active).

On to `CN(CC(=O)Nc1ccc(Cl)cc1)CC(=O)Nc1cccc2ccccc12`, for which the activation is 0.06%.

Consider `COCC(=O)N[C@@H]1C[C@@H]2O[C@@H](CO)CC[C@@H]2O[C@@H]1CCc1ccc(-c2ccccc2)cc1`, for which the activation is -0.04%.

Consider `COc1ccc(-n2c(COc3ccc(C)cc3)nnc2SCC(=O)Nc2ccc(Oc3ccccc3)cc2)cc1`, for which the activation is -0.88%.

Take `CCc1c(C)c2ccc(OC3CCCCC3=O)cc2oc1=O` (stereo not drawn): the activation was 1.85%.

As for `CCCCc1nc(NCc2ccccc2)c(C#N)c2c1CCCC2`, the activation is -0.04%.

Consider `CN1CCCc2cc(C#N)c(=O)[nH]c21`, for which the activation was 60% (active).

On to `O=C(O)c1cnn2c(C(F)(F)F)cc(-c3ccccc3)nc12`, for which the activation was -0.59%.

`CN(C)C(=O)c1nc2ccc(Cl)cn2c1CN1CCN(c2ncccn2)CC1`: the activation is -1.33%.

With `Cc1ccc(-c2noc(-c3ccccc3C(=O)NCC3CCCO3)n2)cc1` (stereo not drawn), the activation was 0.54%.

In the case of `C=CCN1C(=O)[C@@H](CC(=O)NCCCCc2ccccc2)[C@]2(C(=O)OCC)CCCCC/C=C/12`, the activation was 0.05%.

As for `O=S1(=O)c2c(cccc2N2CCSCC2)Oc2ccccc2CN1Cc1cn(Cc2ccc(F)cc2)nn1`, the activation was -2.26%.

`C[C@@H](Nc1nc(-c2ccccc2)nc2c1oc1ccccc12)C(=O)O`: the activation is -0.64%.

Take `O=C(CSc1nc2ccccc2s1)N=Nc1c(O)[nH]c2ccccc12`: the activation was 0.68%.

Turning to `O=C1NC(c2ccncc2)Nc2sc3c(c21)CCCC3` (stereo not drawn), the activation is 1.14%.

On to `CCOCCCNC(=S)Nc1ccc2nc(N3CCN(CC)CC3)cc(C)c2c1`, for which the activation was 2.27%.

`O=C(NC1CCCC1)C1CSCCS(=O)(=O)N1Cc1ccccc1` (stereo not drawn): the activation was 0.33%.

`CC1CCN(c2ccc(C(=O)O)cc2NS(=O)(=O)c2ccc(Br)s2)CC1`: the activation was 0.65%.

With `CC(=O)Nc1nc(C)c(-c2csc(Nc3ccc(S(N)(=O)=O)cc3)n2)s1`, the activation is 118% (active).

Take `CCc1ccc(-c2cc(C(=O)NCc3ccco3)c3ccccc3n2)s1`: the activation is 41.4% (active).

For `CN1C[C@]2(C=C3CCCCC3n3c(=O)n(-c4ccccc4)c(=O)n32)N=C1NC(=O)c1ccccc1` (stereo partly drawn), the activation is 0.02%.

With `CCOc1ccc(N2C(=O)CC(N(O)c3ccccc3)C2=O)cc1` (stereo not drawn), the activation is 95.9% (active).

Take `COC(=O)[C@]12C[C@H](CC(=O)NCc3cccs3)C(=O)N(CCc3ccc(OC)c(OC)c3)C1=C[C@H](C(C)C)O[C@@H]2C1CC1`: the activation was 0.65%.

Regarding `COC(=O)C[C@H]1CC[C@H]2[C@H](COc3ccc(NC(=O)C4CC4)cc3C(=O)N2C)O1`, the activation was -0.05%.

Consider `CCOC(=O)[C@@]12CN(C(=O)OC(C)(C)C)CC=C1N(Cc1ccc(OC)cc1)C(=O)[C@H]2CC(=O)NCc1ccc(OC)c(OC)c1`, for which the activation is 0.61%.

For the compound `O=C(Nc1ccccc1)N1CCN(Cc2nc3ccccc3c(=O)[nH]2)CC1`, the activation was 0.5%.

Take `CC(CCN1CCC(C(O)(c2ccccc2)c2ccccc2)CC1)Oc1ccc([N+](=O)[O-])cc1Cl` (stereo not drawn): the activation is -0.54%.

In the case of `Cc1c(C(C)c2ccccc2O)[nH]c2ccccc12` (stereo not drawn), the activation is 0.01%.

In the case of `COC(=O)[C@]12C[C@H](CC(=O)N3CCN(C(=O)C4CC4)CC3)C(=O)N(Cc3ccc4c(c3)OCO4)C1=C[C@H](C(C)(C)C)O[C@@H]2C`, the activation is 0.05%.

As for `CCOc1ccc(NC(=O)COc2ccc(S(=O)(=O)N3CCCC3)cc2)cc1`, the activation is 0.16%.

For the compound `CCCC[C@H](C(=O)N(CC)c1ccccc1)[C@@H](O)c1ccc2ccccc2c1`, the activation is 0.3%.

Turning to `COc1ccc2nc(Nc3nc4cc5c(cc4s3)OCCO5)sc2c1`, the activation was 17.3% (active).

With `O=C(CSc1nc2ccccc2n1Cc1ccccc1)NNC(=S)Nc1ccccc1`, the activation is -0.17%.

For the compound `CCN(CC(=O)Nc1c(F)cccc1F)C(=O)c1ccc(-c2ccc(C(C)=O)cc2)o1`, the activation is 13.8% (active).

As for `CC(C)(C)OC(=O)c1c(N)n(CCCN2CCCC2=O)c2nc3ccccc3nc12`, the activation is 62.5% (active).

For the compound `Cc1oc2nc(SCC(=O)NCc3cccnc3)nc(N)c2c1C`, the activation is 0.33%.

For the compound `CCC1=C(C(=O)OC)C(c2cc(OC)ccc2OC)C(C#N)=C(N)O1` (stereo not drawn), the activation was 15.6% (active).

Regarding `CCn1c(=N)c(S(=O)(=O)c2ccc(F)cc2)cc2c(=O)n3ccccc3nc21`, the activation was 3.21%.

In the case of `COc1cccc(-c2ccc3c(c2)S(=O)(=O)c2cccc(C(=O)O)c2C3=O)c1OC`, the activation was -0.11%.

On to `C#Cc1cc(N2CCN(C(=O)c3ccoc3)CC2)n2nc(-c3cccc(Cl)c3)cc2n1`, for which the activation is -41%.

Regarding `CCCOc1ccc(Oc2c(Cl)cnn(Cc3cccc4ccccc34)c2=O)cc1`, the activation is 0.98%.

For `Cc1ccc(-n2c(SCC(=O)Nc3ccc(S(=O)(=O)Nc4nccs4)cc3)nnc2-c2ccncc2)cc1`, the activation is 0.08%.

Take `Cc1nc2ccccc2cc1O`: the activation is 41.8% (active).

As for `COc1cc(/C=C/C(=O)OCC(=O)N2CCOCC2)ccc1OCC#N`, the activation is 3.33%.

Regarding `CCOC(=O)[C@]12CCCC3=C1N(CCC3)C(=O)[C@@H](CC(=O)NCC13CC4CC(CC(C4)C1)C3)C2`, the activation was 0.33%.

For the compound `CCCCCCCCNS(=O)(=O)/C=C/c1cc(C)ccc1CNC(=O)OC(C)(C)C`, the activation is 0.37%.

On to `COC(=O)[C@]12C[C@H](CC(=O)NCc3ccccc3)C(=O)N(CCc3ccc(OC)c(OC)c3)C1=C[C@H](C(C)(C)C)O[C@@H]2C`, for which the activation is 0.13%.

With `Nc1[nH]c(/C=C2/CCCCC2n2[nH]c(=O)n(-c3ccccc3)c2=O)c(Cc2ccccc2)[n+]1Cc1ccccc1` (stereo not drawn), the activation is -0.08%.

As for `CC1CCN(c2oc(-c3ccccc3F)nc2C#N)CC1`, the activation is -0.12%.

Regarding `O=C(c1cccc(C(F)(F)F)c1)N1CC[C@H]2[C@H](CCCN2Cc2cc(F)cc(F)c2)C1`, the activation is 0.19%.

On to `CC(=O)Nc1ccc(S(=O)(=O)NCC(=O)OCc2cc(=O)oc3ccc4ccccc4c23)cc1`, for which the activation is 273% (active).

Take `Cc1cc(=O)[nH]c(SCC(=O)Nc2ccc(Cl)cc2C)n1`: the activation was -0.02%.

As for `CCOc1c2ccc(C(=O)NCc3ccc4c(c3)OCO4)cc2nn1C`, the activation was 16.6% (active).

`O=C(c1ccncc1)N1CC[C@H]2[C@H](CCCN2Cc2ccc(F)cc2)C1`: the activation was 0.94%.

Turning to `Cc1cc([N+](=O)[O-])nn1Cc1ccc(F)cc1`, the activation is 0.68%.

For `O=C(CSc1nc2ccccc2s1)NN=Cc1ccc(O)cc1O`, the activation is -0.66%.

With `O=C(Oc1ccccc1)Oc1ccc2c(c1)oc(=O)c1ccccc12`, the activation was -0.49%.

Consider `Cc1csc(OCC(=O)Nc2ccc(C)c(C)c2)n1`, for which the activation is 0.44%.

On to `CCOC(=O)[C@]12CCCC3=C1N(CCC3)C(=O)[C@@H](CC(=O)N1CCSCC1)C2`, for which the activation was -0.2%.

Consider `COc1cc(C)ccc1OCC(=O)OCC(=O)c1ccc[nH]1`, for which the activation was -0.43%.

For `CCCN1CCN(C(=O)Cn2ncc3ccccc32)CC1`, the activation is -0.42%.

Take `Cc1ccc(S(=O)(=O)N2CCN(C(=O)c3ccccc3-c3nc4ccccc4s3)CC2)c(C)c1`: the activation is -0.15%.
